Measurements: PubChem BioAssay AID624298 (National Center for Advancing Translational Sciences (NCATS), 2012)
Results filed as inconclusive are left out. The source made the active and inactive calls. The call rests on the fitted dose curve; in most records, active means well fitted activation curve with a large enough effect; inconclusive means small, poorly fitted or top-dose-only effect; inactive means no such curve, though single readings can be large or run the other way.

test: Activators of T cell receptors: Hit Validation; details: primary human leukocytes, cytokine release by HTRF, 48 h; on activation: 0% is about no effect
Excerpt: Normally activation of naive T cells requires two signals. 1. A signal through the T cell receptor (TCR) which provides antigen specificity to the response. 2. Signals through co-stimulatory molecules, which are necessary for proliferation, survival and cytokine production. In the absence of co-stimulatory signals T cells are not effectively activated, and may even be rendered anergic or unresponsive to subsequent signaling. This lack of costimulation has been shown in multiple model systems to be a major factor in the limited strength and effectiveness of anti-tumor T cell responses. The goal of this project is to identify small molecule compounds that will stimulate T cell activation in the presence of TCR signaling but in the absence of co-stimulatory signals, thereby allowing activation of naive T cells in the absence of co-stimulation. Identification of such compounds would have clear experimental and clinical applications in instances where desirable antigen-specific immune responses are not generated due to a lack of co-stimulation, for example in the generation of anti-tumor responses.
In collaboration between the National Cancer Institute and NIH Chemical Genomics Center, a high-throughput amenable screen was developed to discover small molecules that co-stimulate and activate human T cell receptors. The screen will be carried out using a novel homogeneous time resolved fluorescence energy transfer (HTRF) assay to measure production of the cytokine IL-2 by activated T cells and will be tested against the NIH Molecular Libraries Small Molecule Repository (MLSMR). This is the same assay tested against the hits identified in the primary screen.
NIH Chemical Genomics Center [NCGC]
NIH Molecular Libraries Probe Centers Network [MLPCN]
Assay Submitter (PI): Richard Hodes, National Cancer Institute, NIH
Primary human leukocytes are incubated with a-CD3 beads and compounds for 48 hr. The amount of secreted IL-2 is then assayed with a HTRF IL-2 kit. The presence of IL-2 cytokine captures the detection reagents and brings the a-IL-2-K and a-IL-2-d2 into close proximity. Upon excitation with 320nm light, the europium cryptate is capable of transferring energy to acceptor molecules within close proximity, resulting in acceptor molecule emission at 665nm.
Potency means the concentration at half of the fitted maximal effect.

Row | SMILES | Potency
1 | CN(C)c1ccc(/C=C/c2cc[n+](C)c3ccccc23)cc1 | 7.91 µM (active)
2 | C=C(C)[C@@]12OC3(c4ccccc4)O[C@@H]1C1[C@@H]4O[C@]4(CO)[C@@H](O)[C@]4(O)C(=O)C(C)=C[C@H]4[C@@]1(O3)[C@H](C)[C@H]2OC(=O)/C=C/C=C/c1ccccc1 (stereo not given in full) | 0.002 µM (active)

same assay, conditions: primary human leukocytes, cytokine release by HTRF, 48 h; TCR-stimulated with anti-CD3 beads

Row | SMILES | Potency
3 | CN(C)c1ccc(/C=C/c2cc[n+](C)c3ccccc23)cc1 | 6.28 µM (active)

same assay, conditions: primary human leukocytes, cytokine release by HTRF, 48 h; at 46.1 µM (top of the series)

Row | SMILES | activation
4 | COc1ccc(/C=C/C(=O)c2c(O)n(CCC3=CCCCC3)c(=O)[nH]c2=O)cc1 | 2.49% (inactive)
5 | C#C[C@]1(O)CC[C@H]2[C@@H]3CCC4=CC(=O)CC[C@]4(C)[C@H]3CC[C@@]21C | -6.05% (inactive)
6 | COc1ccc(N/N=C/c2c(O)n(-c3ccc(C)c(C)c3)c(=O)[nH]c2=O)cc1 | 11.6% (inactive)
7 | CCC(C)n1c(O)c(C=NC(C)c2ccccc2)c(=O)[nH]c1=S (stereo not given) | 6.34% (inactive)

same assay, conditions: primary human leukocytes, cytokine release by HTRF, 48 h; at 46.1 µM (top of the series); TCR-stimulated with anti-CD3 beads

Row | SMILES | activation
8 | Nc1cc(Cl)cc(Cl)c1 | -3.76% (inactive)
9 | CC(C)[C@]12CC(=O)[C@H](C)[C@H]1C2 | -2.87% (inactive)
10 | Cc1ccc(OC(F)F)c(N2C(=O)C3C4CCC(O4)C3C2=O)c1 (stereo not given) | -0.91% (inactive)
